# In PubChem BioAssay AID1508608 (The Scripps Research Institute Molecular Screening Center, 2020):
# About 20 (0.9%) of roughly 2,300 compounds were called active. This is one part of a sample in which actives are shown more often than they occur. Values without a mark were called inactive.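 Rule for the calls: active = mean activation across replicates above 26.72%, the hit cutoff set for this confirmation screen; inactive = the rest.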
# Target: G-protein coupled receptor 151 (Homo sapiens) (UniProt Q8TDV0)
# Sequence (Q8TDV0 whole entry, looked up): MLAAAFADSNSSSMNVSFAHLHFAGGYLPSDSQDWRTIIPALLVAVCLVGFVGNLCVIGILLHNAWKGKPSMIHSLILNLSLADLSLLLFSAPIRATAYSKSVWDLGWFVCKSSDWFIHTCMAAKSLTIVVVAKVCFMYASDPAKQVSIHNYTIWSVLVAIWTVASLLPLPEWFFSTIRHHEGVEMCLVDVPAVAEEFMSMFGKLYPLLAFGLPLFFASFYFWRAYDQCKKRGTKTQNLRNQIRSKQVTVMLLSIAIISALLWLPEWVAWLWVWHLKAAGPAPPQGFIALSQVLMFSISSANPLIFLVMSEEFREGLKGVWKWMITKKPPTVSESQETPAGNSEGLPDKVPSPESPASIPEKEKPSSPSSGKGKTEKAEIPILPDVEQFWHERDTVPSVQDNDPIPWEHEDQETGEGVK
# Experiment: GPR151 agonism via beta-arrestin recruitment – cell-based, PathHunter beta-arrestin, luminescence, set 2, confirmation (AID 1508608);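 note: 0% = plate median of compound wells and 100% = EA reagent high control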
# Details: GPR151 PathHunter beta-arrestin cells, 90 min, at 11.2 µM, stronger effect = higher value, 100% = signal from added EA reagent
row,SMILES,activation
1,COc1ccc(NC(=O)C(C)N(c2ccc(Oc3ccccc3)cc2)S(C)(=O)=O)cc1 (configuration not stated),1.83%
2,CCCCOC(=O)N1CCOCCOCCN(C(=O)OCCCC)CCOCCOCC1,-4.43%
3,Cc1noc(C)c1S(=O)(=O)N1CCC(C(=O)N2CCCCC2C)CC1 (configuration not stated),-1.12%
4,O=C(NCCC12CC3CC(CC(C3)C1)C2)c1cc([N+](=O)[O-])ccc1N1CCOCC1,6.89%
5,Cc1ccc(CN2CCN(Cc3ccc4cc(F)ccc4n3)CC2CCO)o1 (configuration not stated),4.51%
6,Cc1ccc2nc(NC(=O)CCCN3C(=S)NC(C)(C)CC3C)sc2c1 (configuration not stated),2.74%
7,COc1ccc(CCn2c(-c3ccc(Cl)cc3)csc2=Nc2ccc(F)cc2)cc1OC,2.13%
8,Cc1nnc(Nc2cccc(F)c2)[nH]c1=O,-3.86%
9,CC(C)C(NS(=O)(=O)c1cccc2nsnc12)C(=O)NC1CCCC1 (configuration not stated),-3.04%
10,O=C(O)c1c(CNCCCSC2CCCCC2)c2ccccc2n1Cc1ccccc1,3.46%
11,COc1ccc2c(c1)N(C)/C(=c1/s/c(=c3/sc4nc5ccccc5n4c3=O)n(C)c1=O)S2,5.91%
12,CCC(C)NC(=O)CSc1nnc(-c2ccc(C)cc2)c(-c2ccc(C)cc2)n1 (configuration not stated),6.79%
13,Cc1ccc(S(=O)(=O)N(CC(=O)N2CCOCC2)CC(=O)N2CCOCC2)cc1,7.51%
14,Cc1ccc(-n2ncc3c(NCc4ccco4)ncnc32)c(C)c1,2.13%
15,COc1ccc(CCNc2ccnc(Nc3ccc(N4CCOCC4)cc3)n2)cc1,28.5% (active)
16,CCOC(=O)C1=C(C)N=c2s/c(=C\c3cc([N+](=O)[O-])ccc3N3CCOCC3)c(=O)n2C1c1ccc(OC)c(OC)c1 (configuration not stated),0.23%
17,CCCN(C(=O)Cc1nc(-c2ccc(OC)cc2)no1)c1ccccc1C,-0.07%
18,CC[C@@H](C(=O)C(C)[C@@H](O)[C@H](C)CCc1ccc(C)c(O)c1C(=O)O)C1OC(CC)(C2CC[C@](O)(CC)[C@H](C)O2)C[C@@H]1C (some centres not stated),83.1% (active)
19,COc1ccc(CCN2C(=O)c3cccnc3C2=O)cc1OC,2.67%
20,CCCCOC(=O)c1ccc(N2C(=O)c3cccc([N+](=O)[O-])c3C2=O)cc1,-3.4%
21,COc1ccccc1-c1nnc(C2CCN(S(=O)(=O)c3cccc(C#N)c3)CC2)o1,-0.51%
22,c1ccc(Oc2nc(NC3CC3)c3ncn(-c4ccsc4)c3n2)cc1,38.7% (active)

row,SMILES,activation
1,COc1ccc(CCN2C(=O)c3ccc(Oc4ccc(Nc5ncnc6ccccc56)cc4)cc3C2=O)cc1OC,40.5% (active)
2,CCN(CC)CCNC(=O)CNC(=O)c1nn(-c2ccc(OC)cc2OC)c(=O)c2ccccc12,-4.28%
3,O=C(CCC(=O)Nc1cc(C(F)(F)F)ccc1Cl)N/N=C\c1ccccc1O,-2.79%
4,CCOC(=O)c1c(NC(=O)c2ccc(Cl)cc2Cl)sc(C(=O)Nc2ccccc2F)c1C,-10.1%
5,CCN(CC(=O)N1CCCCC1)S(=O)(=O)c1ccc(Cl)cc1,-5.3%
6,O=c1/c(=C\c2ccccc2Cl)sc2nc3ccccc3n12,-1.37%
7,COc1ccc(-c2cc3ccc(OC(C)C(=O)O)cc3oc2=O)cc1 (configuration not stated),-10.8%
8,CC(=O)Cc1nsc(Nc2ccc(C)c(Cl)c2)n1,3.54%
9,CC1=C(C(=O)OCc2ccco2)C(c2ccc(F)cc2)NC(=O)N1 (configuration not stated),3.69%
10,CCc1c(C)nc2c(C(=O)NCCc3ccccc3)c[nH]n2c1=O,1.59%
11,O=C(CCCn1c2ccccc2c(=O)c2ccccc21)Nc1cccc(Cl)c1,6.83%
12,O=C(NCC1CCC2(CCN(C(=O)Cc3cccc(F)c3)CC2)O1)c1ccccc1F (configuration not stated),0.36%
13,CCc1ccccc1NC(=S)N(CCc1ccc(OC)c(OC)c1)Cc1cccnc1,12%
14,CCOc1ccc(C(=O)Nc2nc(-c3ccc(CC)cc3)cs2)cc1,4.71%
15,COc1ccc(S(=O)(=O)NC(N)=NCCc2ccccc2OC)cc1,0.59%
16,Nc1nc(NC(=O)c2ccccc2)nn1-c1ccccc1,-4.73%
17,FC(F)(F)c1nc(Nc2ccccc2Cl)sc1-c1ccccc1,4.88%
18,O=C(CCNS(=O)(=O)c1ccc2[nH]c(=O)ccc2c1)N1CCC(N2CCCCC2)CC1,-4.32%
19,Cc1cc2c(cc1S(=O)(=O)N1CCN(C3CCCCC3)CC1)OCC(=O)N2,-3.55%
20,CCCOc1ccc(C2C3=C(CC(C)(C)CC3=O)N(CC(=O)O)C3=C2C(=O)CC(C)(C)C3)cc1OCC,4.15%
21,CCC(C)NC(=O)c1ccc(-n2c(=S)[nH]c3ccccc3c2=O)cc1 (configuration not stated),7.03%
22,CCOC(=O)c1ccc(CN(Cc2c(Cl)cccc2Cl)S(=O)(=O)c2cccc([N+](=O)[O-])c2)cc1,0.8%

row,SMILES,activation
1,Cc1ccc(O)c(NC(=O)COCc2cc(-c3ccc(F)cc3)on2)c1,-1.43%
2,COc1ccc(-c2nc(-c3ccc(NC(=O)c4ccc(Br)o4)cc3)no2)cc1OC,7.05%
3,CC(C)c1ccc(/C=N\NC(=O)Cn2c(-c3nonc3N)nc3ccccc32)cc1,0.86%
4,CCCc1[nH]n(-c2ccc(F)cc2)c(=O)c1C=Nc1ccc(OCC)cc1,-1.39%
5,COc1ccc(C2C3=C(CCCC3=O)Nc3nc(SC)nn32)c(OC)c1 (configuration not stated),1.74%
6,CC1=C(C(=O)NCCN2Cc3ccccc3OC(c3ccccc3F)C2)OCCO1 (configuration not stated),2.76%
7,COc1cccc(Nc2nc(Nc3cc(C)ccc3C)nc(N3CCOCC3)n2)c1,8.14%
8,Cc1sc2ncn(CC(=O)Nc3ccc(Oc4ccc(Cl)cc4)cc3)c(=O)c2c1C,2.02%
9,O=C1C2CCCN2C(c2ccco2)N1c1ccc(F)cc1 (configuration not stated),2.43%
10,O=c1c2sc3ccccc3c2n(CCN2CCOCC2)c(=O)n1Cc1ccccn1,1.89%
11,Cn1nc2c(c1C(=O)NCC1CC(Cc3cccc(F)c3)=NO1)CCCC2 (configuration not stated),-2%
12,CN1CCN(C(CNS(=O)(=O)c2ccccc2)c2cccnc2)CC1 (configuration not stated),-1.58%
13,Cc1nn(-c2ccccc2)c(Cl)c1/C=N\O,1.25%
14,CC1=C(C(=O)OCC(C)C)C(c2ccc(Cl)cc2Cl)NC(=O)N1 (configuration not stated),1.8%
15,NC(=O)C1CCN(S(=O)(=O)c2ccc3c(c2)OCC(=O)N3)CC1,-1.83%
16,O=C(CSc1nnc(Cc2cc(=O)[nH]c(=O)[nH]2)n1-c1ccccc1)NC1CCCC1,2.56%
17,Cc1ccc(COc2cccc3c2CCN(C)C3=O)cc1,-4.68%
18,COc1ccc(OC)c(S(=O)(=O)NCCc2csc(-c3cccnc3)n2)c1,-1.44%
19,CCCCNC(=O)c1ccc2c(c1)ncn2-c1cc(OC)c(OC)c(OC)c1,3.91%
20,Cc1ccccc1OCC(=O)Nc1ccc(N2C(=O)c3ccc([N+](=O)[O-])cc3C2=O)cc1,6.85%
21,OCCC1CN(Cc2ccc3nonc3c2)CCN1Cc1ccc(F)c(F)c1 (configuration not stated),11.5%
22,CCOc1ccc(-c2ccc(/C=C3/C(=N)N4C=C(C)SC4=NC3=O)o2)c([N+](=O)[O-])c1,-0.37%

row,SMILES,activation
1,O=C(NCCc1nnc2n1CCN(Cc1ccccc1-c1ccco1)CC2)C1CCCO1 (configuration not stated),-0.22%
2,CC(=O)N1CCc2cc(Br)cc(S(=O)(=O)Nc3ccc(C)cc3C)c21,-9.66%
3,CCOC(=O)c1cnc2ccc(OCC)cc2c1Nc1ccccc1OC,0.37%
4,O=C(c1ccco1)N1CCN(C(=O)C2(S(=O)(=O)c3ccc(Cl)cc3)CC2)CC1,4.46%
5,CCC1Oc2ccccc2N(CC(=O)NC2CCCCCC2)C1=O (configuration not stated),-3.51%
6,Cc1ccc2c(c1)NC(C)(C)c1ssc(=Nc3ccc(S(=O)(=O)Nc4nccc(C)n4)cc3)c1-2,6.63%
7,COc1ccc(CCNC(=O)Cn2ncn3cccc3c2=O)cc1OC,3.19%
8,COc1ccc(-c2onc(C(F)(F)F)c2-c2ccc(Cl)cc2)c(O)c1,0.9%
9,CCN(c1ccccc1)c1ncnc2c1cnn2-c1ccc(Cl)cc1,5.9%
10,CCOc1cc(OCC)cc(C(=O)Nc2ccc(Br)cn2)c1,8.34%
11,N/C(=N\OC(=O)CCCN1C(=O)c2ccccc2C1=O)c1ccccn1,10.3%
12,N=C(N)SCc1csc2c1CCCC2,1.33%
13,CC(NC(=O)c1ccco1)c1nnc2n1CCN(Cc1cccc(F)c1)CC2 (configuration not stated),17.5%
14,CCOC(=O)C1=C(C)N=c2s/c(=C\c3cc(C)n(-c4ccc(C(=O)OCC)cc4)c3C)c(=O)n2C1c1ccc(OC)c(OC)c1 (configuration not stated),1.8%
15,O=S(=O)(c1ccc(-c2csc(=Nc3cccc(Cl)c3)n2CCCO)cc1)N1CCCCC1,14.5%
16,CCC[n+]1c(/C=C2\Sc3ccccc3N2CC)ccc2ccccc21,15.4%
17,Cc1cccc(-c2nc3ccccc3c(=O)n2Cc2ccccc2C)c1,1.61%
18,CN(C)c1ccc(CNCCC2CCOC(C)(C)C2)cc1 (configuration not stated),0.83%
19,COC(=O)C1(C(F)(F)F)N=C2C=C(C)C=CN2C(c2ccc(C)cc2)=N1 (configuration not stated),3.12%
20,COc1ccc(C(=O)N(c2ccc(C)cc2)S(=O)(=O)c2ccc(C)cc2)cc1OC,6.29%
21,CCC1CN(CCNC(=O)c2scc3c2OCCO3)Cc2cc(OC)ccc2O1 (configuration not stated),6.33%
